{"source": "PubChem BioAssay (EPA / NIEHS)", "note": "Inconclusive results are not listed. Activity calls are given as the source filed them. How the source made its calls: active means hit-call score of the fitted dose curve at least 0.9, where 1 is the maximum; inconclusive means response in the unintended direction; inactive means score below 0.9.", "data": [{"molecular_target": "bovine Gamma-Aminobutyric Acid Type A Receptor BDZ, alpha 1 site (GABARa1), GABRA1 (gene 780973) (UniProt P08219)", "sequence (P08219 whole entry, looked up)": "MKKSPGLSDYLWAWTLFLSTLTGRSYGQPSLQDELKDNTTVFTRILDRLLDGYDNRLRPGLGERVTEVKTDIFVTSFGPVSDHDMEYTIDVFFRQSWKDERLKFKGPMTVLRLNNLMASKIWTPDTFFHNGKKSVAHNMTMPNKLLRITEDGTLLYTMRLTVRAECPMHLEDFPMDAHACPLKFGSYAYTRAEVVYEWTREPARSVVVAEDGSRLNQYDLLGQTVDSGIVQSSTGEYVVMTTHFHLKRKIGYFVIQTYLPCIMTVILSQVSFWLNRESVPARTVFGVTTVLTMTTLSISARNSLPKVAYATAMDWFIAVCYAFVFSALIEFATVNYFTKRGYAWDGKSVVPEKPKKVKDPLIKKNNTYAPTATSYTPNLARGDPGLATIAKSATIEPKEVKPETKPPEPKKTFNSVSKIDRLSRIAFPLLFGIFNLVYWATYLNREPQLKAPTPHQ", "experiment": "NVS_LGIC_bGABARa1: NovaScreen (NVS) Ligand-Gated Ion Channel Assay for bovine Gamma-Aminobutyric Acid Type A Receptor BDZ, alpha 1 site (GABARa1) (AID 2283321)", "description": "NVS_LGIC_bGABARa1 is a biochemical, single-readout assay that uses extracted gene-proteins from Bovine cortical membranes in a tissue-based cell-free assay. Measurements were taken 0.75 hour after chemical dosing in a 48-well plate.NVS_LGIC_bGABARa1 is one of one assay component(s) measured or calculated from the NVS_LGIC_bGABARa1 assay. It is designed to make measurements of radioligand binding, a form of binding reporter, as detected with scintillation counting signals by Filter-based radiodetection technology.Data from the assay component NVS_LGIC_bGABARa1 was analyzed into 1 assay endpoint. This assay endpoint, NVS_LGIC_bGABARa1, was analyzed in the positive analysis fitting direction relative to DMSO as the negative control and baseline of activity. Using a type of binding reporter, loss-of-signal activity can be used to understand changes in the binding as they relate to the gene GABRA1. Furthermore, this assay endpoint can be referred to as a primary readout, because the performed assay has only produced 1 assay endpoint. To generalize the intended target to other relatable targets, this assay endpoint is annotated to the ion channel intended target family, where the subfamily is ligand-gated ion channel.\nBinding assays used specific radioligands (tritiated, iodinated) with non-radioactive competitive displacement ligands in agonist or antagonist protocols (as indicated) and various reference compounds and inhibitors to titrate specific binding to receptors and transporters. Most enzyme assays (CYPs, kinases, phosphatases, proteases, HDACs) used recombinant protein and specific substrates (fluorescence mostly, some colorimetric and radioactive) and inhibitors, followed by a biochemical separation of substrate and product. All assays for the biochemical HTS were initially run in duplicate at a single concentration (10 uM for CYP450 assays and 25 uM for all others). Assay-chemical combinations meeting a pre-defined threshold (e.g., 30% inhibition and other criteria defined below) were then run in singleton concentration-response format with maximum concentration of 20 uM for CYPs and 50 uM for all others. Each assay was run with positive and negative controls, and concurrent controls on every plate. The follow-up (secondary) screen tested active chemical-pairs in concentration series, as well as a few additional assays not tested in the primary screen, some selected negative inactives, and several cases re-run in the concentration series for confirmatory purposes.", "values": [{"compound": "C#C[C@]1(O)CC[C@H]2[C@@H]3CCC4=CC(=O)CC[C@@H]4[C@H]3CC[C@@]21CC", "AC50": "2.23 µM (active)"}, {"compound": "CC(C)(c1ccc(O)cc1)c1ccc(O)cc1", "outcome": "inactive"}, {"compound": "CCCCOC(=O)c1ccc(O)cc1", "AC50": "35.1 µM (active)"}, {"compound": "CN(C)CCCN1c2ccccc2Sc2ccc(Cl)cc21", "outcome": "inactive"}, {"compound": "CCN(CC)CCNc1ccc(CNC=O)c2sc3ccc(OC)cc3c(=O)c12", "outcome": "inactive"}, {"compound": "CN(C[C@@H](CC[N+]12CCC(C3CCCCC3)(CC1)CC2)c1ccc(Cl)c(Cl)c1)C(=O)c1cc(C(F)(F)F)cc(C(F)(F)F)c1", "outcome": "inactive"}, {"compound": "Cc1[nH]nc2c1N=C(c1ccccc1Cl)c1cc([N+](=O)[O-])ccc1N2", "AC50": "2.29 µM (active)"}, {"compound": "c1ccc2[nH]c(-c3cscn3)nc2c1", "outcome": "inactive"}, {"compound": "Nc1nc(N)c2nc(CNc3ccc(C(=O)N[C@@H](CCC(=O)O)C(=O)O)cc3)cnc2n1", "outcome": "inactive"}, {"compound": "C#C[C@]1(O)CC[C@H]2[C@@H]3CCC4=CC(=O)CC[C@@H]4[C@H]3CC[C@@]21C", "AC50": "1.27 µM (active)"}, {"compound": "COC(=O)CSc1cc(N=c2sc(=O)n3n2CCCC3)c(F)cc1Cl", "outcome": "inactive"}, {"compound": "NC(=O)Cn1c(=O)cc(CCN2CCN(c3nccc4sccc34)CC2)c2ccc(F)cc21", "AC50": "4.48 µM (active)"}, {"compound": "CCCCCCCCCC(=O)O", "AC50": "19.7 µM (active)"}, {"compound": "CCn1nc(C)c2c1C(=O)NCC(c1ccc(O)cc1)=N2", "outcome": "inactive"}, {"compound": "Cc1cc(SC2=C(O)C[C@@](CCc3ccc(N)cc3)(C(C)C)OC2=O)c(C(C)(C)C)cc1CO", "AC50": "22.6 µM (active)"}, {"compound": "CNCc1ccc(NC(=O)c2c[nH]c3c2C(=O)CCC3)cc1", "AC50": "0.0626 µM (active)"}, {"compound": "Cn1cnc([N+](=O)[O-])c1Sc1ncnc2nc[nH]c12", "outcome": "inactive"}, {"compound": "Clc1cc(Cl)c(Cl)cc1Cl", "outcome": "inactive"}, {"compound": "CC[C@H](C)[C@@H](C(=O)O)n1sc2ccccc2c1=O", "outcome": "inactive"}, {"compound": "CCOC(=O)C(C)(C)Oc1ccc(Cl)cc1", "AC50": "25 µM (active)"}, {"compound": "COCc1nnc(-c2ccc[n+]([O-])c2)n1-c1c(Cl)c(Cl)cc2[nH]c(=O)c(=O)[nH]c12", "outcome": "inactive"}, {"compound": "NC(=O)N(O)[C@@H]1C=C[C@H](Oc2cccc(Oc3ccc(F)cc3)c2)C1", "outcome": "inactive"}, {"compound": "COc1nc(C)nc(NC(=O)NS(=O)(=O)c2ccccc2OCCCl)n1", "outcome": "inactive"}, {"compound": "NC(=Nc1ccccc1)Nc1ccccc1", "AC50": "21.8 µM (active)"}, {"compound": "COc1cccc(-c2ccc(/C=C\\CN3CCCCCC3)cc2Cl)c1", "AC50": "11.7 µM (active)"}, {"compound": "CCC(C)N(C)C(=O)c1cc2ccccc2c(-c2ccccc2Cl)n1", "note": "(stereo not drawn)", "AC50": "10.2 µM (active)"}, {"compound": "NC(=O)N1c2ccccc2C=Cc2ccccc21", "outcome": "inactive"}, {"compound": "CCCCc1ccc2c(n1)[C@@H](c1ccc(OC)cc1C[C@H](C)C(=O)O)[C@H](C(=O)O)[C@H]2c1ccc2c(c1)OCO2", "outcome": "inactive"}, {"compound": "C1=CCCC=CCCC=CCC1", "outcome": "inactive"}, {"compound": "CCSC(=O)N(CC(C)C)CC(C)C", "outcome": "inactive"}, {"compound": "CCOc1ccc2[nH]cc(C(=O)NCc3ccccc3)c(=O)c2n1", "outcome": "inactive"}, {"compound": "O=C(OCCOCCOC(=O)c1ccccc1)c1ccccc1", "AC50": "1.4 µM (active)"}, {"compound": "C/C=C/C=C/C(=O)O", "AC50": "20.9 µM (active)"}]}]}
